According to PubChem BioAssay (NCATS):
Results filed as inconclusive are left out. Entries that show only a call come without a potency. Active and inactive are the calls of the source. Calls follow the shape of the dose curve; as a rule, active = well fitted curve in the direction sought with a large enough effect; inconclusive = small, poorly fitted or top-dose-only effect, or another doubt; inactive = no such curve, though single readings can be large; an effect the other way counts as inactive or inconclusive.

What was measured:
[1] = qHTS of pediatric cancer cell lines to identify multiple opportunities for drug repurposing: Confirmatory screen for BT-37 cells (AID 1347117); also: nearly all actives have a fitted effect of over 55% in size; also: potency is read from the fitted curve at half-maximal effect
Method in brief: (§1)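 Cells (500-1,000/well) in growth media were settled 5 h at 37 degrees C, then given compounds for 48 h. Viability was read as CellTiter-Glo luminescence. Primary runs used MIPE at 11 points (0.78 nM-46 µM) and NPC at 8 points (0.59 nM-46 µM); follow-ups used 11 points.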

[2] = qHTS of pediatric cancer cell lines to identify multiple opportunities for drug repurposing: Confirmatory screen for MG 63 (6-TG R) cells (AID 1347119); also: nearly all actives have a fitted effect of over 55% in size
Method in brief: as §1

[3] = qHTS of pediatric cancer cell lines to identify multiple opportunities for drug repurposing: Confirmatory screen for control Hh wild type fibroblast cells (AID 1347121); also: nearly all actives have a fitted effect of over 70% in size
Text: Drug repurposing or repositioning has been offered as a strategy for drug development in oncology programs. This approach has special potential for childhood cancers and other rare or orphan diseases, where the expected return on new drug development has been a disincentive to pharmaceuticals.
In this project we exploit the poly-pharmacology of drugs to discover new indications via phenotypic screening of a panel of 19 well-characterized cell lines derived from solid tumors seen in children and adolescents. The goal is to identify approved drugs with previously unrecognized anticancer properties that has the potential to reveal new mechanisms and biological processes involved in carcinogenesis or drug resistance. We employed a titration-based paradigm (quantitative high-throughput screening or qHTS), where all compounds were tested at multiple concentrations for their effect on cell viability. Concentration-response curves (CRCs) were derived directly from the primary screen, and both potency and efficacy values were used to identify compounds with robust bioactivity profiles. We screened the NIH Chemical Genomics Center (NCGC) Pharmaceutical Collection (NPC) and Mechanism Interrogation Plate (MIPE) small molecule collections of approved and investigational compounds against these cell lines; and measured metabolically active cells after 48 hours of compound treatment as a proxy for cell viability.
Assay Submitter: Nathalia J. Martinez, National Center for Advancing Translational Sciences, National Institutes of Health, Rockville, MD, USA; email: natalia.martinez@nih.gov
[1] Shen, M et al. Quantitative high-throughput phenotypic screening of pediatric cancer cell lines identifies multiple opportunities for drug repurposing. Oncotarget 2017 Dec 19;9(4):4758-4772. PMID 29435139. […]
Cells were assayed in growth media at a density of 500-1,000 cells/well. […] After a 15 min incubation at room temperature, samples were analyzed for luminescence intensity using a ViewLux High-throughput CCD imager equipped with clear filters.

[4] = qHTS of pediatric cancer cell lines to identify multiple opportunities for drug repurposing: Confirmatory screen for U-2 OS cells (AID 1347122); also: nearly all actives have a fitted effect of over 65% in size
Method in brief: as §1

[5] = qHTS of pediatric cancer cell lines to identify multiple opportunities for drug repurposing: Confirmatory screen for Rh41 cells (AID 1347123); also: nearly all actives have a fitted effect of over 60% in size; also: potency is read from the fitted curve at half-maximal effect
Method in brief: as §1

[6] = qHTS of pediatric cancer cell lines to identify multiple opportunities for drug repurposing: Confirmatory screen for RD cells (AID 1347124);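 also: cells exposed to compound for 48 h before viability readout; nearly all actives have a fitted effect of over 65% in size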; also: potency is read from the fitted curve at half-maximal effect
Method in brief: as §1

[7] = qHTS of pediatric cancer cell lines to identify multiple opportunities for drug repurposing: Confirmatory screen for Rh18 cells (AID 1347125); also: nearly all actives have a fitted effect of over 55% in size; also: potency is read from the fitted curve at half-maximal effect
Method in brief: as §1

[8] = qHTS of pediatric cancer cell lines to identify multiple opportunities for drug repurposing: Confirmatory screen for Rh30 cells (AID 1347126); also: nearly all actives have a fitted effect of over 55% in size; also: potency is read from the fitted curve at half-maximal effect
Method in brief: as §1

[9] = qHTS of pediatric cancer cell lines to identify multiple opportunities for drug repurposing: Confirmatory screen for TC32 cells (AID 1347118); conditions: TC32 Ewing sarcoma cells viability qHTS;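 also: potency is read from the fitted curve at half-maximal effect; cells exposed to compound for 48 h before the read; nearly all actives have a fitted effect of over 65% in size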
Method in brief: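 Luminescent CellTiter-Glo read-out of metabolically active TC32 cells after 48 h compound exposure. Primary: MIPE 11-point, 0.78 nM–46 µM; NPC 8-point, 0.59 nM–46 µM. Confirmatory: 11-point dilutions.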

[10] = qHTS of pediatric cancer cell lines to identify multiple opportunities for drug repurposing: Confirmatory screen for SJ-GBM2 cells (AID 1347116); also: nearly all actives have a fitted effect of over 60% in size
Method in brief: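 Viability measured as metabolically active cells via CellTiter-Glo luminescence following 48 hours of compound exposure, 11-point dilutions in confirmatory testing. 500-1,000 cells/well plated 5 hours before dosing; controls were DMSO and 2.3 µM bortezomib.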

COc1cc(C(=O)NCCCCCC(=O)O)cc(OC)c1OC
Potency [1]: inactive
outcome [2]: inactive
outcome [3]: inactive
outcome [4]: inactive
Potency [5]: inactive
Potency [6]: inactive
Potency [7]: inactive
Potency [8]: inactive

O=C(Cn1ccnc1[N+](=O)[O-])NCc1ccccc1
Potency [1]: inactive
Potency [9]: 1.85 µM (active)
outcome [3]: inactive
outcome [4]: inactive
Potency [5]: inactive
Potency [6]: inactive
Potency [7]: inactive

CC(=O)OCC(=O)[C@@]1(O)CC[C@H]2[C@@H]3CCC4=CC(=O)C=C[C@]4(C)[C@@]3(F)[C@@H](O)C[C@@]21C
Potency [1]: 16.5 µM (active)
Potency [9]: 14.7 µM (active)
outcome [4]: inactive
Potency [5]: 11.7 µM (active)
Potency [6]: 20.8 µM (active)
Potency [7]: 18.5 µM (active)
Potency [8]: 13.1 µM (active)

CC(=O)[C@@]1(O)CC[C@H]2[C@@H]3C[C@H](C)C4=CC(=O)C=C[C@]4(C)[C@@]3(F)[C@@H](O)C[C@@]21C
outcome [10]: inactive
Potency [1]: inactive
Potency [9]: 2.93 µM (active)
outcome [2]: inactive
outcome [3]: inactive
outcome [4]: inactive
Potency [6]: inactive
Potency [7]: inactive
Potency [8]: inactive
